Source: ChEMBL document CHEMBL4513141, “CO-ADD screening of NIH (USA) - Clinical Collection” (2021)
Entries with a potency or affinity are not part of this list.

Columns and labels:
[1] = test system: Klebsiella pneumoniae; conditions: Concentration 20 uM; ASSAY_TEST Inhibition of Bacterial Growth; detection method Absorption (OD600); MEDIA CAMHB; plate type 384well; NBS; CORNING #3640; time 18 hr
[2] = test system: Candida albicans; conditions: 20 µM
[3] = test system: Cryptococcus neoformans; conditions: Concentration 20 uM; ASSAY_TEST Inhibition of Fungal Growth; detection method Resazurin; Absorption (OD600-OD570); plate type 384well; NBS; CORNING #3640

Question: `CC[C@H](C)C(=O)O[C@H]1CCC=C2C=C[C@H](C)[C@H](CC[C@@H]3C[C@@H](O)CC(=O)O3)[C@H]21` [MEVASTATIN] was tested. Which Inhibition [1] did it give?
Answer: The Inhibition was 5.3%.

Question: What about the Inhibition [2] of the same compound?
Answer: Its Inhibition is 24.7%.

Question: And the Inhibition [3]?
Answer: Its Inhibition is -2.39%.

Question: `Cl.O=c1n(CCCN2CCN(c3cccc(Cl)c3)CC2)nc2ccccn12` [TRAZODONE HYDROCHLORIDE] was tested. Which Inhibition [1] did it give?
Answer: Its Inhibition is 4.82%.

Question: And the Inhibition [2]?
Answer: Its Inhibition is 3.08%.

Question: What about the Inhibition [3] of the same compound?
Answer: Its Inhibition is -5.73%.

Question: What does the source list for `COc1ccc(-c2cc(=O)c3c(OC)c(OC)c(OC)c(OC)c3o2)cc1OC` [NOBILETIN]?
Answer: Inhibition [1]: 4.76%; Inhibition [2]: 7.12%; Inhibition [3]: -2.3%

Question: For `O=c1[nH]c(=O)n(C2CCCO2)cc1F` (configuration not stated) [TEGAFUR], which Inhibition [1] is on record?
Answer: Its Inhibition is 13.49%.

Question: What about the Inhibition [2] of the same compound?
Answer: The Inhibition was 3.66%.

Question: What about the Inhibition [3] of the same compound?
Answer: Its Inhibition is -3.75%.

Question: How did the Inhibition [1] turn out when `Cn1ccnc1S` [METHIMAZOLE] was run?
Answer: Its Inhibition is 12.71%.

Question: What about the Inhibition [2] of the same compound?
Answer: The Inhibition was 5.56%.

Question: What about the Inhibition [3] of the same compound?
Answer: Its Inhibition is 0.77%.

Question: `CCCCC(=O)N(Cc1ccc(-c2ccccc2-c2nnn[nH]2)cc1)[C@H](C(=O)O)C(C)C` was tested. Which Inhibition [1] did it give?
Answer: Its Inhibition is 7.53%.

Question: And the Inhibition [2]?
Answer: Its Inhibition is 3.96%.

Question: What about the Inhibition [3] of the same compound?
Answer: The Inhibition was -1.97%.

Question: What does the source list for `Nc1ccc(S(=O)(=O)c2ccc(N)cc2)cc1` [DAPSONE]?
Answer: Inhibition [1]: 5.01%; Inhibition [2]: -0.53%; Inhibition [3]: 0.91%

Question: How did the Inhibition [1] turn out when `C=C1/C(=C\C=C2/CCC[C@]3(C)[C@@H]([C@H](C)CCCC(C)(C)O)CC[C@@H]23)C[C@@H](O)C[C@@H]1O` [CALCITRIOL] was run?
Answer: Its Inhibition is 21.35%.

Question: And the Inhibition [2]?
Answer: The Inhibition was 2.06%.

Question: And the Inhibition [3]?
Answer: The Inhibition was -8.66%.

Question: What does the source list for `CCc1nn(CCCN2CCN(c3cccc(Cl)c3)CC2)c(=O)n1CCOc1ccccc1.Cl` [NEFAZODONE HYDROCHLORIDE]?
Answer: Inhibition [1]: 1.06%; Inhibition [2]: 2.01%; Inhibition [3]: -2.69%

Question: With `COc1ccnc(C[S+]([O-])c2nc3cc(OC(F)F)ccc3[n-]2)c1OC.O.[Na+]` (configuration not stated) [PANTOPRAZOLE SODIUM] as the compound, how does the Inhibition [1] read?
Answer: The Inhibition was 5.85%.

Question: What about the Inhibition [2] of the same compound?
Answer: Its Inhibition is 19.6%.

Question: And the Inhibition [3]?
Answer: The Inhibition was -26.37%.

Question: `CCOC(=O)[C@@H](CCc1ccccc1)N[C@@H](C)C(=O)N1CCC[C@H]1C(=O)O.O=C(O)/C=C\C(=O)O` was tested. Which Inhibition [1] did it give?
Answer: The Inhibition was 10.36%.

Question: And the Inhibition [2]?
Answer: Its Inhibition is 0.69%.

Question: And the Inhibition [3]?
Answer: Its Inhibition is -1.23%.

Question: `CN1CCc2cc(Cl)c(O)cc2[C@@H](c2ccccc2)C1.Cl` was tested. Which Inhibition [1] did it give?
Answer: The Inhibition was 8.81%.

Question: What about the Inhibition [2] of the same compound?
Answer: The Inhibition was 1.81%.

Question: And the Inhibition [3]?
Answer: The Inhibition was -7.18%.

Question: Which Inhibition [1] does the source give for `CN(C)CCCSc1ccccc1NC(=O)/C=C/c1ccccc1.Cl.O` here?
Answer: The Inhibition was 18.81%.

Question: And the Inhibition [2]?
Answer: Its Inhibition is 2.74%.

Question: And the Inhibition [3]?
Answer: Its Inhibition is -8.97%.

Question: `O=S(=O)([O-])CCS.[Na+]` [MESNA] was tested. Which Inhibition [1] did it give?
Answer: Its Inhibition is 6.51%.

Question: And the Inhibition [2]?
Answer: Its Inhibition is 4.45%.

Question: What about the Inhibition [3] of the same compound?
Answer: Its Inhibition is 1.48%.

Question: With `CC(CN1c2ccccc2Sc2ccccc21)N(C)C.Cl` (configuration not stated) [PROMETHAZINE HYDROCHLORIDE] as the compound, how does the Inhibition [1] read?
Answer: Its Inhibition is 0.77%.

Question: And the Inhibition [2]?
Answer: Its Inhibition is 3.31%.

Question: And the Inhibition [3]?
Answer: The Inhibition was -6.2%.

Question: For `Nc1ccn([C@@H]2O[C@H](CO)[C@@H](O)[C@@H]2O)c(=O)n1` [CYTARABINE], which Inhibition [1] is on record?
Answer: Its Inhibition is 5.64%.

Question: And the Inhibition [2]?
Answer: Its Inhibition is 2.79%.

Question: What about the Inhibition [3] of the same compound?
Answer: The Inhibition was -8.77%.

Question: For `CC(C)NCC(O)c1ccc(NS(C)(=O)=O)cc1.Cl` (configuration not stated) [SOTALOL HYDROCHLORIDE], which Inhibition [1] is on record?
Answer: The Inhibition was -0.96%.

Question: What about the Inhibition [2] of the same compound?
Answer: The Inhibition was 5.09%.

Question: What about the Inhibition [3] of the same compound?
Answer: Its Inhibition is 3.23%.

Question: Which results are given for `C[C@]12C=CC(=O)C=C1CC[C@@H]1[C@@H]2C(=O)C[C@@]2(C)[C@H]1CC[C@]2(O)C(=O)CO` [PREDNISONE]?
Answer: Inhibition [1]: 18.73%; Inhibition [2]: 1.91%; Inhibition [3]: -7.34%

Question: How did the Inhibition [1] turn out when `CC(C)(S)C(N)C(=O)O` (stereo not drawn) [DL-PENICILLAMINE] was run?
Answer: Its Inhibition is 8.23%.

Question: What about the Inhibition [2] of the same compound?
Answer: The Inhibition was 3.66%.

Question: And the Inhibition [3]?
Answer: Its Inhibition is -9.16%.
